Screens deposited in PubChem by several laboratories.
Compounds with a hit are over-represented: about 1.2% of the library has one in this group of screens.
CCHFV vOTU inh = blocks the CCHF virus ovarian tumor domain protease; CCHFV vOTU protease, Pep-AMC fluorescence; inhibition, % at 11.5 µM; hit rate 0.55% among 370,000; in the data active = inhibition above about 30%; note: 0% = vehicle wells with enzyme and 100% = no enzyme wells
Rv3671c inh = Rv3671c (M. tuberculosis) protease inhibition; hit rate 0.048% among 320,000; P9WHR9; AID 2606; inhibition, % at 5.96 µM; in the data active = inhibition above about 38%;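 note: extracellular domain of Rv3671c used as enzyme; 0% = enzyme with DMSO and 100% = no enzyme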
Mtb betalactam = beta-lactam sensitization of Mtb H37Rv; M. tuberculosis H37Rv growth with meropenem, percent inhibition; inhibition, % at 25 µM; hit rate 0.27% among 330,000; call rule not given here;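 note: growth measured after seven days incubation then overnight dye step; 0% = bacteria only wells and 100% = bacteria with antibiotic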
RecA intein inh = inhibitors of M. tuberculosis RecA intein splicing; hit rate 0.75% among 290,000; inhibition, % (concentration not given with the values); cell-free RecA intein splicing, fluorescence; in the data active = inhibition above about 30%;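 note: 0% = vehicle wells and 100% = reference inhibitor control wells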
UGM FP inh = inhibitors of M. tuberculosis UDP-galactopyranose mutase. hit rate 0.06% among 320,000. inhibition, % at 10 µM. purified UGM, fluorescence polarization probe displacement; in the data active = inhibition above about 10%, passing the limit was not always enough
Target sequence (P9WIQ1 whole entry, looked up): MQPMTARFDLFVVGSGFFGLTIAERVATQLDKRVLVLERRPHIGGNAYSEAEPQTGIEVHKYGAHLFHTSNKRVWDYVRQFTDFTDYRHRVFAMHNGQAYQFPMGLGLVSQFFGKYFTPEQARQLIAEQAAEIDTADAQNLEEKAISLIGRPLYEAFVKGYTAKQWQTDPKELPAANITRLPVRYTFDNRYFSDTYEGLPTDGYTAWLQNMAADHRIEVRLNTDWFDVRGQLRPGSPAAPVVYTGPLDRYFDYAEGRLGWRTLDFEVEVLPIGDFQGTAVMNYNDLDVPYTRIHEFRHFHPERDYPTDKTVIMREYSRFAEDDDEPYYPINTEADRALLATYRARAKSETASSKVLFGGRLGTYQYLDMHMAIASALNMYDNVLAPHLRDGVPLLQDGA
* = called active by the depositor; u = inconclusive; x = no result given.

SMILES	CCHFV vOTU inh	Rv3671c inh	Mtb betalactam	RecA intein inh	UGM FP inh
O=C(CNC(=O)c1ccco1)OCC(=O)c1cccc2ccccc12	-5.2	3.1	-4.6	3.7	-0.1
Cc1ccc(NC(=O)CCl)cc1S(=O)(=O)N1CCCCCC1	2.1	13.8	96.2	52.4*	-1.7
N#CCCN(C(=O)Nc1ccc(Cl)cc1)c1ccccc1	1.2	0.0	-5.6	3.2	0.4
CC1Nc2ncnc(N3CCc4ccccc4C3)c2N(Cc2ccc(Br)cc2)C1=O (stereo unspecified)	5.4	-18.2	3.0	35.0*	-3.9
O=C(Oc1ccc(-n2cnnn2)cc1)c1ccco1	5.2	2.2	-4.2	37.8*	2.2
O=C(O)COc1ccccc1C(Nc1cccnc1)c1cc(Cl)c2cccnc2c1O (stereo unspecified)	x	x	x	40.9*	x
Cc1cccc(OCC(=O)Oc2ccc(Cl)cc2)c1	-11.9	7.1	-5.8	34.4*	3.1
FC(F)(F)c1cc(Cl)c2nc(-c3ccccc3)c(Cc3cccc(Cl)c3)n2c1	30.7*	x	x	x	x
Cc1cccc(C(=O)c2cnc3ccccc3c2-c2ccccc2)c1	9.2	-15.8	-4.5	32.9*	-0.8
COc1ccccc1NS(=O)(=O)c1cc(N)ccc1N1CCCC1	-15.6	2.5	0.5	x	23.5*
Cc1[nH]n(-c2ccccc2)c(=O)c1/C=N/N1CCOCC1	-6.4	-5.1	-3.1	45.5*	5.4
CCN(CC)c1ccc2cc(-c3nc4ccccc4n3C)c(=O)oc2c1	-34.2	8.4	u	-388.3	2.0
CN(C)C(=O)NCCCC#Cc1ccccc1	-3.5	x	x	x	x
COc1ccccc1NS(=O)(=O)c1cc(N)ccc1N1CCOCC1	-0.8	-7.5	1.9	x	4.0
O=c1c(C(c2ccccc2)c2c(O)sc3ccccc3c2=O)c(O)sc2ccccc12	-13.2	-48.7	4.0	28.7*	1.3
COc1ccc2c(c1)oc(=O)c1ccccc12	-72.3	-1.9	-1.4	-0.6	-0.6
Cc1ccc(-c2[nH]nc3c2C(c2ccoc2)C(C#N)=C(N)O3)cc1C (stereo unspecified)	x	-4.8	7.4	92.3*	-0.1
O=C(O)COc1cccc(/C=C2/SC(=S)N(Cc3ccccc3)C2=O)c1	27.8	-29.1	2.8	44.5*	-0.2
CN(C)c1ccc(N=Cc2nc(-c3ccccc3)oc2O)cc1	12.6	3.6	32.7	-2.5	14.8*
CCN(CC)S(=O)(=O)c1cc(NC(=O)Cn2ncc(Cl)c(Cl)c2=O)ccc1C	8.7	-6.2	-2.6	51.5*	-0.7
COc1ccccc1/C=N/Nc1cc(N(C)C)nc(N(C)C)n1	12.8	-12.7	7.5	44.3*	0.7
COc1ccc(COC(=O)N/N=C(\C)CC(=O)Nc2ccc(Cl)cn2)cc1	10.2	11.6	1.3	45.3*	-1.0
COc1ccc(C2C(C#N)=C(N)Oc3c2c(C)nn3-c2ccccc2)cc1Cn1nc(C)c([N+](=O)[O-])c1C (stereo unspecified)	9.1	10.5	0.4	53.6*	2.0
CCCCN(C)C(=O)CSc1nnc(-c2cccnc2)n1C1CCCCC1	-5.3	x	x	x	x
Cc1cccc(Cn2ncc(Cl)c(Cl)c2=O)c1	-15.5	-3.5	98.5	55.2*	-1.3
SMILES	CCHFV vOTU inh	Rv3671c inh	Mtb betalactam	RecA intein inh	UGM FP inh
O=C(CSC1=NCCS1)Nc1nc2ccccc2s1	-3.8	-3.1	7.8	27.7	1.5
COc1ccccc1N1N=C(C(=O)c2ccccc2)C2C(=O)N(c3ccc(Br)cc3)C(=O)C21 (stereo unspecified)	-6.1	0.8	2.6	-224.6	30.8*
O=C(NCc1ccccc1Cl)C1CCCN(c2nc3ccccc3o2)C1 (stereo unspecified)	2.2	x	x	x	x
CC1Nc2ncnc(N3CCc4ccccc4C3)c2N(Cc2ccc(Cl)cc2)C1=O (stereo unspecified)	x	-18.5	0.0	31.6*	-1.9
Cc1ccc(S(=O)(=O)NC(=O)c2ccc(F)cc2)c(C)c1	3.0	4.2	-4.2	-1.5	0.8
COc1ccc(CN2CCNC(=O)C2CC(=O)N(C)Cc2ccncn2)c(OC)c1 (stereo unspecified)	2.2	0.1	3.6	30.5*	-2.2
Cc1cccc(Sc2c(C=O)c3ccccc3n2C)c1	-10.7	1.0	3.6	30.4*	0.9
CN(C)c1ccc(/C=N\NC(=O)c2cccc(S(=O)(=O)N(C)C)c2)cc1	14.3	x	x	x	x
